Data reported in the supplement of paper PMC4022240.
± gives the standard deviation.

What was measured:
Assay in all cases: peptide microarray binding signal (635 nm), min-max normalized on array (fraction of array maximum); higher = stronger binding
[1] = molecular target: T1, HaloTag-ATRX ADD domain (163-292)
T1 chain: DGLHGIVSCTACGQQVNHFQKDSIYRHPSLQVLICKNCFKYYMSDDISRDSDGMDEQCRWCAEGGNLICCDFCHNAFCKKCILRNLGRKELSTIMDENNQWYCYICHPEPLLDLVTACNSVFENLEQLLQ
How it was run: (§1)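 Arrays carried histone 13-mer peptide–cellulose conjugates printed in triplicate on nitrocellulose alongside a Cy3 tracer. After overnight blocking at 4°C, they were incubated for 1 h at 4°C with biotin-labelled HaloTag reader fusions (10 nM to 1 μM) plus streptavidin-Alexa Fluor 647, or with rabbit histone antibodies (1:10,000 to 1:2,000) plus anti-rabbit Alexa 647. Scanning on an Axon GenePix 4000B used 635 nm for signal and 532 nm for misprints. The binding signal reported is each triplicate's mean spot intensity after per-library min-max scaling.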

[2] = molecular target: HaloTag-ING2 PHD (mouse Ing2 200-280)
How it was run: as §1

[3] = molecular target: anti-H3K4me3 antibody ab8580
How it was run: as §1

[4] = molecular target: anti-H3K9me3 antibody ab8898
How it was run: as §1

[5] = peptide region: H3 30-42, peptide modifications: H3K36me1 H3K37me3, binder concentration: 1:2,000 dilution
[6] = peptide region: H3 30-42, peptide modifications: H3K36me1 H3K37me3, binder concentration: 1:10,000 dilution
[7] = peptide region: H3 30-42, peptide modifications: H3K36me1 H3K37me1, binder concentration: 1:2,000 dilution
[8] = peptide region: H3 30-42, peptide modifications: H3K36me1 H3K37me1, binder concentration: 1:10,000 dilution
[9] = peptide region: H3 30-42, peptide modifications: H3K36me1, binder concentration: 1:2,000 dilution
[10] = peptide region: H3 30-42, peptide modifications: H3K36me1, binder concentration: 1:10,000 dilution
[11] = peptide region: H3 20-32, peptide modifications: H3T22ph H3K23me2, binder concentration: 1:2,000 dilution
[12] = peptide region: H3 20-32, peptide modifications: H3T22ph H3K23me2, binder concentration: 1:10,000 dilution
[13] = peptide region: H3 30-42, peptide modifications: H3K36me1 H3K37ac, binder concentration: 1:2,000 dilution
[14] = peptide region: H3 30-42, peptide modifications: H3K36me1 H3K37ac, binder concentration: 1:10,000 dilution

PATGGVKKPHRYR [H3 30-42 P A T G G V Kme Kme3 P H R Y R]
peptide microarray binding signal ([1]; peptide region: H3 30-42, peptide modifications: H3K36me1 H3K37me3, binder concentration: 50 nM): 0.00135 ± 1.7e-05
peptide microarray binding signal ([1]; peptide region: H3 30-42, peptide modifications: H3K36me1 H3K37me3, binder concentration: 500 nM): 0.00229 ± 8.8e-05
peptide microarray binding signal ([2]; peptide region: H3 30-42, peptide modifications: H3K36me1 H3K37me3, binder concentration: 10 nM): 0.00203 ± 8.9e-05
peptide microarray binding signal ([2]; peptide region: H3 30-42, peptide modifications: H3K36me1 H3K37me3, binder concentration: 100 nM): 0.00191 ± 0.00013
peptide microarray binding signal [3, 5]: 0.000359 ± 2.1e-05
peptide microarray binding signal [3, 6]: 0.000514 ± 1.1e-05
peptide microarray binding signal [4, 5]: 0.0008 ± 8.7e-05
peptide microarray binding signal [4, 6]: 0.000807 ± 1.5e-05

PATGGVKKPHRYR [H3 30-42 P A T G G V Kme Kme P H R Y R]
peptide microarray binding signal ([1]; peptide region: H3 30-42, peptide modifications: H3K36me1 H3K37me1, binder concentration: 50 nM): 0.00245 ± 4.3e-05
peptide microarray binding signal ([1]; peptide region: H3 30-42, peptide modifications: H3K36me1 H3K37me1, binder concentration: 500 nM): 0.0039 ± 0.00015
peptide microarray binding signal ([2]; peptide region: H3 30-42, peptide modifications: H3K36me1 H3K37me1, binder concentration: 10 nM): 0.00424 ± 0.00021
peptide microarray binding signal ([2]; peptide region: H3 30-42, peptide modifications: H3K36me1 H3K37me1, binder concentration: 100 nM): 0.000496 ± 9.7e-06
peptide microarray binding signal [3, 7]: 0.000189 ± 2e-06
peptide microarray binding signal [3, 8]: 0.00559 ± 0.0011
peptide microarray binding signal [4, 7]: 0.00157 ± 0.00052
peptide microarray binding signal [4, 8]: 0.00254 ± 0.00014

PATGGVKKPHRYR [H3 30-42 P A T G G V Kme K P H R Y R]
peptide microarray binding signal ([1]; peptide region: H3 30-42, peptide modifications: H3K36me1, binder concentration: 50 nM): 0.0102 ± 0.00043
peptide microarray binding signal ([1]; peptide region: H3 30-42, peptide modifications: H3K36me1, binder concentration: 500 nM): 0.015 ± 0.0004
peptide microarray binding signal ([2]; peptide region: H3 30-42, peptide modifications: H3K36me1, binder concentration: 10 nM): 0.0184 ± 0.00087
peptide microarray binding signal ([2]; peptide region: H3 30-42, peptide modifications: H3K36me1, binder concentration: 100 nM): 0.0275 ± 0.0015
peptide microarray binding signal [3, 9]: 0.00478 ± 0.00043
peptide microarray binding signal [3, 10]: 0.00474 ± 0.00045
peptide microarray binding signal [4, 9]: 0.00237 ± 7.4e-05
peptide microarray binding signal [4, 10]: 0.00277 ± 4.8e-05

LATKAARKSAPAT [H3 20-32 L A Tph Kme2 A A R K S A P A T]
peptide microarray binding signal ([1]; peptide region: H3 20-32, peptide modifications: H3T22ph H3K23me2, binder concentration: 50 nM): 0.004921 ± 4.8e-05
peptide microarray binding signal ([1]; peptide region: H3 20-32, peptide modifications: H3T22ph H3K23me2, binder concentration: 500 nM): 0.00605 ± 0.00026
peptide microarray binding signal ([2]; peptide region: H3 20-32, peptide modifications: H3T22ph H3K23me2, binder concentration: 10 nM): 0.0107 ± 0.0003
peptide microarray binding signal ([2]; peptide region: H3 20-32, peptide modifications: H3T22ph H3K23me2, binder concentration: 100 nM): 0.00893 ± 0.00037
peptide microarray binding signal [3, 11]: 0.00359 ± 3.6e-05
peptide microarray binding signal [3, 12]: 0.00268 ± 0.00016
peptide microarray binding signal [4, 11]: 0.00201 ± 8.1e-05
peptide microarray binding signal [4, 12]: 0.00196 ± 1.8e-05

PATGGVKKPHRYR [H3 30-42 P A T G G V Kme Kac P H R Y R]
peptide microarray binding signal ([1]; peptide region: H3 30-42, peptide modifications: H3K36me1 H3K37ac, binder concentration: 50 nM): 0.00263 ± 0.00011
peptide microarray binding signal ([1]; peptide region: H3 30-42, peptide modifications: H3K36me1 H3K37ac, binder concentration: 500 nM): 0.0039 ± 5.6e-05
peptide microarray binding signal ([2]; peptide region: H3 30-42, peptide modifications: H3K36me1 H3K37ac, binder concentration: 10 nM): 0.00298 ± 3.3e-05
peptide microarray binding signal ([2]; peptide region: H3 30-42, peptide modifications: H3K36me1 H3K37ac, binder concentration: 100 nM): 0.00354 ± 8.3e-05
peptide microarray binding signal [3, 13]: 0.00145 ± 6.2e-05
peptide microarray binding signal [3, 14]: 0.00137 ± 5.4e-05
peptide microarray binding signal [4, 13]: 0.00163 ± 7.6e-05
peptide microarray binding signal [4, 14]: 0.00127 ± 2.5e-05
